Screening data (PubChem)
ELG1 genotoxic: induces genotoxicity in HEK293T cells with luciferase-tagged ELG1. actives 1.3% (n = 330,000). Potency, µM (series often up to 46 µM), inactives show at the top dose activity change, positive = activation, hits mostly activators. HEK293T ELG1-luciferase reporter, luminescence, 16 h. AID 504466; note: % of control where 0% means no effect; nearly all actives have a fitted effect of over 60% in size
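HEK293T cells expressing luciferase-tagged ELG1 were treated with compound or DMSO for 16 hr at 37°C. Luciferase activity was then read after 30 min with ONE-Glo at room temperature; rising signal flags genetic stress.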
Rab9 promoter act: activates the Rab9 promoter; actives 2.8% (n = 320,000); Huh7 Rab9 promoter-luciferase reporter, luminescence, 24 h; Potency, µM (titrated, usually from 9.22 µM), for inactives: top-dose activation, negative = inhibition, usual class: activators; note: % of control where 0% means no effect; nearly all actives have a fitted effect of over 60% in size
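Huh7 cells stably carrying Rab9 promoter–luciferase reporter, plated 1500 cells/well, compound added after 2 h and incubated 24 h at 37 °C; luciferase luminescence then read after 10 min with detection reagent.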
FLuc modulator: firefly luciferase modulation, counter-screen for miR-21 project. Potency, µM (top dose mostly 57.5 µM), for inactives: at the top dose activity change, negative = inhibition, actives largely listed as inhibitors. AID 588342. purified FLuc, Km substrates, luminescence inhibition. actives 6.9% (n = 360,000);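 note: plate controls were vehicle for no effect and reference inhibitor for full effect; nearly all actives have a fitted effect of over 55% in size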
Target sequence (P08659 whole entry, looked up): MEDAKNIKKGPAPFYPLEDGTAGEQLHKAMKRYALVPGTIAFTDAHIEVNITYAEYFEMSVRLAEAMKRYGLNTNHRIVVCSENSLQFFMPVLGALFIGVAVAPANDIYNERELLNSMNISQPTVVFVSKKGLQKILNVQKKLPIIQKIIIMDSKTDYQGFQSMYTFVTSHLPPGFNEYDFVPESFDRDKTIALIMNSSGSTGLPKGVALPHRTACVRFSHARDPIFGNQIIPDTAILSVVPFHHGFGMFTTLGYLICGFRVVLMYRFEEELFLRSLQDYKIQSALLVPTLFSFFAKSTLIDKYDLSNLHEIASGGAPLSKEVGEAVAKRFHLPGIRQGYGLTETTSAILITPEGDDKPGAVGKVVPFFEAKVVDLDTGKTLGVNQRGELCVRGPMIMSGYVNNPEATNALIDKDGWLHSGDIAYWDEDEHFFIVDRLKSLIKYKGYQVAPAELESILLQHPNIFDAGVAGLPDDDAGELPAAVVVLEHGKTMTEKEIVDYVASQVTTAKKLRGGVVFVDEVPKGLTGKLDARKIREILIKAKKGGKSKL
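Purified P. pyralis luciferase, 10 nM final, with Km-level 10 uM D-luciferin and 10 uM ATP in 50 mM Tris acetate pH 7.5, 10 mM Mg acetate, 0.01% Tween-20, 0.05% BSA; 6-point qHTS titration about 60 µM downward; luminescence read.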
Luc counter: counter-screen: inhibitors of Kinase-Glo firefly luciferase; Kinase-Glo luciferase, ATP luminescence, 8 min; Potency, µM (series often up to 38.3 µM), inactives show at the highest dose activity change, negative = inhibition, usual class: inhibitors; actives 0.28% (n = 200,000); note: % is set by controls: 0 for no effect and ±100 for the full control effect; nearly all actives have a fitted effect of over 60% in size
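Light output from Kinase-Glo luciferase with luciferin and 10 uM ATP in 50 mM imidazole pH 7.2, KCl, MgCl2, Tween 20, BSA; compound pin-delivered, 8-min ambient incubation, then luminescence read.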
SMN2 splice enh: SMN2 splice variant enhancement; HEK293 SMN2-luciferase splicing reporter, luminescence, 30-36 h; Potency, µM (series often up to 46.1 µM), for the others: at the top dose activity change, positive = activation, hits mostly activators; actives 2.8% (n = 210,000); note: % of control where 0% means no effect; nearly all actives have a fitted effect of over 55% in size
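HEK293 cells carry an SMN2 […]–luciferase reporter in which exon 7 inclusion puts luciferase in frame. Cells were plated 10-12 h before compound addition, then incubated 30-36 h at 37C. ONE-Glo luminescence was read; sodium butyrate at 4.5 mM final served as control.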
NPC1 promoter act: NPC1 promoter activation; Huh7 NPC1 promoter luciferase reporter, 24 h; Potency, µM (series often up to 9.22 µM), without a hit: top-dose activation, hits mostly activators; actives 2.4% (n = 320,000); AID 485313; note: % of control where 0% means no effect; nearly all actives have a fitted effect of over 60% in size
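Stably transfected Huh7 (NPC1 promoter→luciferase), 1500 cells/well in Opti-MEM + 10% FBS, 2 h settle, then compound 24 h at 37 °C. Luminescence after 10 min with Amplite reagent.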
* hit, by the source's call; ? = inconclusive; / = not tested or not shown. The list is not random: actives were taken first. Their share in the collection is about 7.3%. Calls come from the whole dose curve; as a rule, active = well fitted curve in the direction sought with a large enough effect; inconclusive = small, poorly fitted or top-dose-only effect, or another doubt; inactive = no such curve, though single readings can be large; an effect the other way counts as inactive or inconclusive. Potency is the fitted concentration of half-maximal effect.

SMILES | ELG1 genotoxic | Rab9 promoter act | FLuc modulator | Luc counter | SMN2 splice enh | NPC1 promoter act
C=CCSc1nn2c(=O)c3ccccc3nc2s1 | ? | 3.16µM* | 13.5µM* | -12.5% | ? | 2.51µM*
O=C(CN1C(=O)S/C(=C/c2ccccn2)C1=O)N1CCOCC1 | 3.9% | 2.6% | -1.5% | / | / | 1.4%
COc1ccccc1/C=C/C(=O)N1CCOCC1 | 2.5% | -0.1% | 2.6% | -3.4% | -15.6% | -0.3%
COc1ccc(-c2nc3ccccc3o2)cc1NC(=O)COc1cc(C)cc(C)c1 | / | / | -5.8% | / | / | /
CCN(c1ccccc1)c1nnc(NC(=O)Nc2cccc(Br)c2)s1 | / | / | 3.5% | / | / | /
O=C(NCc1ccccc1)c1cc2ccc(O)cc2oc1=O | ? | 3.16µM* | 12µM* | / | / | ?
Cc1ccc2oc(-c3cc(NC(=O)Cc4ccccc4)ccc3Cl)nc2c1 | / | / | -14.9% | / | 6.2% | /
COc1ccccc1/C=C/C(=O)N1CCC(c2ccccc2)C1 (configuration not stated) | ? | ? | 9.53µM* | -1.6% | 12.6µM* | ?
CCOc1ccc2nc(N3CCCC(C(=O)Nc4cccc(Cl)c4C)C3)sc2c1 (configuration not stated) | / | / | 3.38µM* | / | 7.94µM* | /
COc1ccc(-c2ccc(NS(=O)(=O)c3ccc(OC)c(OC)c3)cc2)nn1 | / | / | 5.2% | / | / | /
Nc1nc2ccccc2n1C(=O)c1ccc(F)cc1 | 1.16µM* | 0.282µM* | 1.35µM* | ? | / | 0.501µM*
CC1=CCC(COC(=O)Nc2ccccc2)CC1 (configuration not stated) | ? | 3.98µM* | 6.75µM* | ? | 17.8µM* | 2.82µM*
O=C(CC1(O)C(=O)N(CCc2ccccc2)c2ccc(Br)cc21)c1ccc(F)cc1 (configuration not stated) | / | / | -5.8% | / | -18.7% | /
Cc1ccc(C)c(-c2csc(N/N=C/c3ccco3)n2)c1 | -8.9% | -0.3% | -18.1% | 2.5% | -50.5% | 13.8%
COc1ccc(CNC(=O)CCc2c(C)nn(-c3ccc(N4CCCC4)nn3)c2C)c(OC)c1 | / | / | 3.8% | / | / | /
Cc1c(C(=O)Oc2ccc(-c3cnc4ccccc4n3)cc2)cccc1[N+](=O)[O-] | ? | ? | ? | 0.2% | 24.2% | ?
CCN(CC)c1ccc(/C=N/NC(=O)c2ccc3nc[nH]c3c2)cc1 | 6.1% | 0.3% | 19µM* | / | / | 3.3%
CCc1nn(CC(=O)NCCC(C)C)c(=O)c2cc3occc3n12 | / | / | -2.9% | / | 1.1% | /
O=C(NCc1ccccn1)Nc1ccc(Br)cc1 | 7.7% | 6.5% | -10.0% | / | / | -2.0%
CSc1ccc(/C=N/n2c(C)nnc2C)cc1 | 9.9% | -6.0% | -4.1% | 3.0% | 10.4% | -10.0%
O=C(/C=C\Nc1ccc2c(c1)OCO2)c1cccs1 | 1.03µM* | 0.562µM* | 0.12µM* | 12.6µM* | / | 1.41µM*
CC(=O)Nc1ccc(NC(=O)c2cnn(-c3ccccc3)c2C2CCN(C(=O)OC(C)(C)C)CC2)cc1 | / | / | -2.0% | / | -0.6% | /
CC(C)(C)c1ccc(/C=N/OCC(=O)NCc2ccc(F)cc2)cc1 | -3.1% | 0.3% | 30.1µM* | 1.2% | -11.6% | -0.9%
O=C(NCc1ccccn1)Nc1ccccc1Cl | ? | 22.1% | -7.8% | / | / | 14.4%
Cc1ccc(S(=O)(=O)N(CC(=O)O)Cc2cccc(C)c2)cc1 | / | / | / | -1.4% | / | /
SMILES | ELG1 genotoxic | Rab9 promoter act | FLuc modulator | Luc counter | SMN2 splice enh | NPC1 promoter act
COc1ccccc1/C=C/C=N/NC(=O)c1ccc2nc[nH]c2c1 | -23.6% | 0.9% | 16.9µM* | -1.6% | -18.5% | -1.4%
C=CCn1c(/N=C/c2ccc(OC)cc2)nc2ccccc21 | -2.2% | -2.4% | 0.426µM* | / | / | -5.0%
COc1ccc(OCc2cc(C(=O)NCC3CCOCC3)no2)c(Cl)c1 | ? | ? | 13.5µM* | / | / | ?
CCC(=O)Nc1ccc2c(c1)Cc1cc(NC(=O)CC)ccc1-2 | ? | ? | 1.8% | / | / | 29.4%
NNC(=O)c1nn(-c2ccc(Cl)cc2)cc1O | 1.4% | ? | 13.5µM* | / | / | ?
C(=N\Nc1nc2ccccc2s1)/c1cccs1 | ? | 1.26µM* | 0.849µM* | -1.3% | 7.08µM* | ?
COc1ccc(/C=N/Nc2nonc2N)cc1 | 2.6% | 23.5% | ? | -5.0% | 5.3% | 12.9%
O=C(N/N=C/c1ccoc1)c1ccccc1 | ? | 3.1% | 26.9µM* | / | / | 15.9%
COc1ccccc1NS(=O)(=O)c1cccc(NC(=O)Nc2ccccc2)c1 | -5.2% | -0.3% | ? | 0.7% | -29.0% | -2.3%
Cc1[nH]n(-c2ccccc2)c(=O)c1C(=O)Nc1ccccc1 | 9.2% | 12.5% | 16.9µM* | / | / | 0.2%
Cn1cc(C(=O)NC2CCCCC2)c(=O)c2cc(S(=O)(=O)N3CCCC3)ccc21 | 1.5% | -7.7% | 0.1% | 0.3% | 11.2µM* | 1.4%
COc1cc(OC)c(OC)cc1/C=C/c1nc2cc3ccccc3cc2c(=O)n1-c1ccccc1Br | / | / | -3.1% | / | / | /
Cc1cn2nc(N)c3ccccc3c2n1 | 2.3% | 0.2% | -0.3% | -0.5% | 0.9% | -12.5%
CC(C)(C)C(=O)Cn1ncc(N2CCCC2)c(Br)c1=O | ? | 3.98µM* | ? | 3.6% | 23.6% | ?
COc1ccc(OC)c(C(=O)c2coc3ccc(OC(C)=O)cc23)c1 | 0.5% | 3.6% | -17.1% | -1.0% | 0.6% | 1.2%
CN(C)/C=C(\C#N)c1nc2ccccc2[nH]1 | ? | -2.3% | ? | -3.3% | 13.0% | 1.1%
Cc1cc(C(=O)N/N=C/c2c(C)nn(-c3ccccc3)c2C)n[nH]1 | 7.9% | 22.1% | 16.9µM* | / | / | 19.8%
CSc1ccccc1OCc1cc(C(=O)N(C)C(C)c2ccccn2)no1 (configuration not stated) | 0.2% | 0.0% | 3.4% | / | / | -3.2%
COc1ccc(C(=O)NC23CC4CC(CC(C4)C2)C3)cc1 | 3.8% | 17.7% | 7.57µM* | / | / | 1.8%
O=C1CN(C(=O)c2c(F)cccc2Cl)C(c2ccc(F)cc2)c2cc(Br)ccc2N1 (configuration not stated) | / | / | 2.0% | / | -8.8% | /
C(=C(c1ccccc1)c1ccccc1)c1ccccn1 | 3.1% | 2.5% | 0.8% | / | / | -2.6%
O=S(=O)(Nc1ccc(-c2cn3c(n2)SCC3)cc1)c1cccs1 | 3.4% | -9.2% | -16.6% | 6.9% | -24.8% | -0.8%
COc1ccccc1N1CCN(C(=O)Cn2c(=O)n3nc(-c4cccc(C)c4)nc3c3ccccc32)CC1 | / | / | 2.7% | / | / | /
CCNc1oc(-c2cccc3ccccc23)nc1C#N | / | / | ? | 1.0% | -4.5% | /
COc1ccc(C(=O)c2coc3ccc(OC(C)=O)cc23)cc1 | ? | 15.3% | 9.53µM* | / | / | ?
COc1cccc(NC(=O)Nc2ccc(C)c(Cl)c2)c1 | ? | 2.82µM* | 2.69µM* | -0.9% | 12.6µM* | ?
Cc1cc2nc(-c3ccc[nH]c3=O)[nH]c2cc1C | ? | 0.501µM* | 0.338µM* | / | / | ?
